Test results from PubChem BioAssay AID1159580 (chemical genetic matrix, 2015).
Values joined by “and” are separate entries in the source; they are usually repeats but may differ in a detail not shown here. Equal entries are not always repeated. About 2,000 (36%) of roughly 5,500 compounds were called active. Not shown: some 18% with an inconclusive outcome. Rule as the data show it: active = normalized growth mostly below about 0.91 (no sharp cut-off); inconclusive = no clear call, values can overlap the other calls; inactive = mostly above about 0.92. Some of the results follow.

Assay: chemical genetic growth profiling, strain panel (AID 1159580);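 also: tested at 20 µM; growth read once vehicle control cultures reached saturation at 30 °C; 1 = growth at the plate median or of vehicle wells; lower values mean less growth of the strain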
Conditions: S. cerevisiae deletion strains, growth OD

Measured: normalized growth

C[C@H](CCC(=O)O)[C@H]1CCC2C3C(=O)CC4CC(=O)CC[C@]4(C)C3CC(=O)[C@@]21C (some centres not stated)
active: locus YMR231W, strain pep5, stronger effect = lower value 0.906
inactive: locus YAL021C, strain ccr4, stronger effect = lower value 0.908 | locus YAL026C, strain drs2, stronger effect = lower value 0.99 | locus YAL030W, strain snc1, stronger effect = lower value 0.963 | locus YBL061C, strain skt5, stronger effect = lower value 0.99 | locus YBR009C, strain hhf1, stronger effect = lower value 0.992 | locus YBR021W, strain FUR4, stronger effect = lower value 1.01 | locus YBR023C, strain chs3, stronger effect = lower value 0.987 | locus YBR171W, strain sec66, stronger effect = lower value 0.956 | locus YBR229C, strain ROT2, stronger effect = lower value 1.01 | locus YBR231C, strain swc5, stronger effect = lower value 0.967 | locus YBR279W, strain paf1, stronger effect = lower value 0.994 | locus YCL011C, strain gbp2, stronger effect = lower value 0.991 | locus YCL016C, strain dcc1, stronger effect = lower value 1.02 | locus YCL029C, strain bik1, stronger effect = lower value 1.01 | locus YCL061C, strain MRC1, stronger effect = lower value 0.972 | locus YCL069W, strain vba3, stronger effect = lower value 0.978 | locus YCR088W, strain abp1, stronger effect = lower value 0.987 | locus YDL005C, strain med2, stronger effect = lower value 0.952 | locus YDL035C, strain GPR1, stronger effect = lower value 1.02 | locus YDL040C, strain nat1, stronger effect = lower value 0.976 | locus YDL074C, strain BRE1, stronger effect = lower value 1 | locus YDL101C, strain DUN1, stronger effect = lower value 1.01 | locus YDL134C, strain PPH21, stronger effect = lower value 1.02 | locus YDL185W, strain tfp1, stronger effect = lower value 1.01 | locus YDL192W, strain arf1, stronger effect = lower value 1 | locus YDR001C, strain nth1, stronger effect = lower value 0.969 | locus YDR069C, strain doa4, stronger effect = lower value 0.951 | locus YDR101C, strain arx1, stronger effect = lower value 1.02 | locus YDR137W, strain rgp1, stronger effect = lower value 0.999 | locus YDR159W, strain sac3, stronger effect = lower value 0.937 | locus YDR162C, strain NBP2, stronger effect = lower value 1.02 | locus YDR195W, strain ref2 0.937 | locus YDR297W, strain sur2, stronger effect = lower value 0.981 | locus YDR318W, strain mcm21, stronger effect = lower value 1 | locus YDR334W, strain swr1, stronger effect = lower value 0.957 | locus YDR335W, strain msn5, stronger effect = lower value 0.978 | locus YDR388W, stronger effect = lower value 1 | locus YDR392W, strain spt3, stronger effect = lower value 1.06 | locus YDR502C, strain sam2, stronger effect = lower value 0.998 | locus YEL003W, strain gim4, stronger effect = lower value 0.979 | locus YEL037C, strain rad23, stronger effect = lower value 0.983 | locus YEL061C, strain CIN8 (second series), stronger effect = lower value 0.962 | locus YEL061C, strain CIN8, stronger effect = lower value 1.01 | locus YER015W, strain faa2, stronger effect = lower value 0.991 | locus YER016W, strain bim1, stronger effect = lower value 1.04 | locus YER110C, stronger effect = lower value 1.01 | locus YER111C, strain swi4, stronger effect = lower value 0.974 | locus YER155C, strain BEM2 (second series), stronger effect = lower value 0.961 | locus YER155C, strain BEM2, stronger effect = lower value 1 | locus YER167W, strain BCK2, stronger effect = lower value 1.01 | locus YFR010W, strain ubp6, stronger effect = lower value 0.965 | locus YGL078C, strain dbp3, stronger effect = lower value 1.01 | locus YGL086W, strain mad1, stronger effect = lower value 1.01 | locus YGL167C, strain pmr1, stronger effect = lower value 0.947 | locus YGL173C, strain kem1, stronger effect = lower value 0.962 | locus YGL227W, strain vid30, stronger effect = lower value 0.97 | locus YGL240W, strain doc1, stronger effect = lower value 0.948 | locus YGL248W, strain PDE1, stronger effect = lower value 1 | locus YGL253W, strain hxk2, stronger effect = lower value 1 | locus YGR135W, strain pre9, stronger effect = lower value 0.994 | locus YGR252W, strain gcn5, stronger effect = lower value 0.972 | locus YHR013C, strain ard1, stronger effect = lower value 1 | locus YHR027C, strain rpn1, stronger effect = lower value 0.988 | locus YHR030C, strain SLT2, stronger effect = lower value 1.01 and 1.03 | locus YHR079C, strain IRE1 (second series), stronger effect = lower value 0.997 | locus YHR079C, strain IRE1, stronger effect = lower value 1 | locus YHR094C, strain hxt1, stronger effect = lower value 1.01 | locus YHR129C, strain ARP1, stronger effect = lower value 1.01 | locus YHR142W, strain chs7, stronger effect = lower value 0.957 | locus YHR200W, strain rpn10, stronger effect = lower value 1 | locus YIL066C, strain RNR3, stronger effect = lower value 1.02 | locus YIL073C, strain SPO22, stronger effect = lower value 1.01 | locus YIL125W, strain kgd1, stronger effect = lower value 1.01 | locus YIR030C, strain dcg1, stronger effect = lower value 1.01 | locus YJL092W, strain hpr5, stronger effect = lower value 0.971 | locus YJL095W, strain BCK1 (second series), stronger effect = lower value 0.969 | locus YJL095W, strain BCK1, stronger effect = lower value 1 and 1.02 | locus YJL115W, strain asf1, stronger effect = lower value 0.978 | locus YJL129C, strain trk1, stronger effect = lower value 0.962 | locus YJL134W, strain LCB3, stronger effect = lower value 1.01 | locus YJL154C, strain vps35, stronger effect = lower value 0.958 | locus YJL164C, strain tpk1, stronger effect = lower value 1.01 | locus YJL166W, strain qcr8, stronger effect = lower value 0.916 | locus YJL168C, strain set2, stronger effect = lower value 1 | locus YJL187C, strain SWE1 (second series), stronger effect = lower value 1.01 | locus YJR043C, strain POL32, stronger effect = lower value 1.01 | locus YJR066W, strain TOR1, stronger effect = lower value 0.971 | locus YJR075W, strain HOC1, stronger effect = lower value 1.02 | locus YKL009W, strain mrt4, stronger effect = lower value 0.992 | locus YKL068W, stronger effect = lower value 1.01 | locus YKL085W, strain MDH1 (second series), stronger effect = lower value 1.02 | locus YKL085W, strain MDH1, stronger effect = lower value 1.02 | locus YKL160W, strain elf1, stronger effect = lower value 0.985 | locus YKR001C, strain vps1, stronger effect = lower value 1.01 | locus YKR026C, strain gcn3, stronger effect = lower value 0.972 | locus YLL001W, strain dnm1, stronger effect = lower value 0.923 | locus YLL026W, stronger effect = lower value 0.987 | locus YLL041C, strain sdh2, stronger effect = lower value 0.978 | locus YLR027C, strain aat2, stronger effect = lower value 0.993 | locus YLR039C, strain RIC1, stronger effect = lower value 0.955 | locus YLR058C, strain SHM2, stronger effect = lower value 1.01 | locus YLR102C, strain apc9, stronger effect = lower value 0.999 | locus YLR113W, strain HOG1, stronger effect = lower value 1.03 | locus YLR221C, strain rsa3, stronger effect = lower value 1.04 | locus YLR258W, strain gsy2, stronger effect = lower value 0.982 | locus YLR262C, strain YPT6 (second series), stronger effect = lower value 0.926 | locus YLR262C, strain YPT6, stronger effect = lower value 1.05 | locus YLR268W, strain sec22, stronger effect = lower value 1 | locus YLR320W, strain mms22, stronger effect = lower value 1 | locus YLR330W, strain CHS5, stronger effect = lower value 1.01 | locus YLR342W, strain FKS1 (second series), stronger effect = lower value 1 | locus YLR342W, strain FKS1, stronger effect = lower value 0.972 | locus YLR357W, strain rsc2, stronger effect = lower value 0.917 | locus YLR370C, strain arc18, stronger effect = lower value 0.987 | locus YLR371W, strain rom2, stronger effect = lower value 1 | locus YLR384C, strain iki3, stronger effect = lower value 0.976 | locus YLR418C, strain cdc73, stronger effect = lower value 0.981 | locus YML016C, strain PPZ1, stronger effect = lower value 1.01 | locus YML032C, strain rad52, stronger effect = lower value 0.994 | locus YML120C, strain ndi1, stronger effect = lower value 0.967 | locus YML124C, strain tub3, stronger effect = lower value 0.995 | locus YMR058W, strain fet3, stronger effect = lower value 0.976 | locus YMR078C, strain ctf18, stronger effect = lower value 1.01 | locus YMR125W, strain sto1, stronger effect = lower value 0.93 | locus YMR129W, stronger effect = lower value 0.993 | locus YMR205C, strain PFK2, stronger effect = lower value 0.953 | locus YMR223W, strain ubp8, stronger effect = lower value 1 | locus YMR307W, strain GAS1, stronger effect = lower value 1.05 | locus YNL067W, strain RPL9B, stronger effect = lower value 1.01 | locus YNL071W, strain lat1, stronger effect = lower value 0.975 | locus YNL153C, strain GIM3, stronger effect = lower value 0.996 | locus YNL183C, strain NPR1, stronger effect = lower value 0.982 | locus YNL209W, strain ssb2, stronger effect = lower value 0.99 | locus YNL233W, strain BNI4, stronger effect = lower value 1.01 | locus YNL248C, strain rpa49, stronger effect = lower value 1 | locus YNL250W, strain rad50, stronger effect = lower value 0.995 | locus YNL271C, strain bni1, stronger effect = lower value 0.996 | locus YNL298W, strain CLA4, stronger effect = lower value 1 | locus YNL307C, strain MCK1, stronger effect = lower value 1 | locus YNL322C, strain KRE1 (second series), stronger effect = lower value 0.975 | locus YNL322C, strain KRE1, stronger effect = lower value 1.02 | locus YNR049C, strain mso1, stronger effect = lower value 0.983 | locus YNR052C, strain pop2, stronger effect = lower value 1 | locus YOL012C, strain htz1 1.17 | locus YOL147C, strain pex11, stronger effect = lower value 1.01 | locus YOR001W, strain rrp6, stronger effect = lower value 0.965 | locus YOR061W, strain CKA2, stronger effect = lower value 1.01 | locus YOR069W, strain VPS5, stronger effect = lower value 1.01 | locus YOR070C, strain gyp1, stronger effect = lower value 0.995 | locus YOR080W, strain dia2, stronger effect = lower value 0.947 | locus YOR083W, strain WHI5, stronger effect = lower value 0.964 | locus YOR106W, strain vam3, stronger effect = lower value 0.924 | locus YOR136W, strain idh2, stronger effect = lower value 1 | locus YOR144C, strain elg1, stronger effect = lower value 1.01 | locus YOR184W, strain ser1, stronger effect = lower value 0.999 | locus YOR231W, strain MKK1, stronger effect = lower value 1.03 | locus YOR265W, strain rbl2, stronger effect = lower value 0.971 | locus YOR270C, strain vph1, stronger effect = lower value 0.988 | locus YOR290C, strain snf2, stronger effect = lower value 1.02 | locus YOR316C, strain cot1, stronger effect = lower value 1.01 | locus YPL051W, strain arl3, stronger effect = lower value 1.02 | locus YPL055C, strain LGE1, stronger effect = lower value 1.02 | locus YPL078C, strain atp4, stronger effect = lower value 0.929 | locus YPL106C, strain sse1, stronger effect = lower value 0.94 | locus YPL240C, strain hsp82, stronger effect = lower value 0.989 | locus YPL256C, strain CLN2, stronger effect = lower value 1.04 | locus YPR119W, strain clb2, stronger effect = lower value 1.01 | locus YPR141C, strain kar3, stronger effect = lower value 1.01 | locus YPR163C, strain tif3, stronger effect = lower value 1 | locus YPR167C, strain met16, stronger effect = lower value 1 | strain wtn01, stronger effect = lower value 0.988
